Test results from PubChem BioAssay AID720716 (Broad Institute, 2013).
Active and inactive are the calls of the source.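 Rule for the calls: active = compounds whose fitted half-maximal concentration is at most twice the top tested dose; inconclusive = flat curve with 30 to 70% signal loss, or poor fit; inactive = flat, opposite-direction or too weak compounds.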

Experiment: EF1alpha-driven Renilla reporter with control 3'UTR suppression – Clone20-Shn3RL cells, dual-Glo, dry powder, counter-screen for Shn3 3'UTR targeting project, dose response (AID 720716)
Details: Renilla luciferase control reporter, 24 h; series mostly up to 35 µM

Structure (SMILES)	outcome
CN(CC(=O)Nc1cccc(S(=O)(=O)N2CCOCC2)c1)CC(=O)Nc1ccc(Cl)c(C(F)(F)F)c1	inactive
Cc1ccc2cc(CN(CC3CCCO3)C(=O)NC3CCCCC3)c(=O)[nH]c2c1C (configuration not stated)	inactive
CN(C)c1nc(-c2ccccn2)nnc1-c1ccccc1	inactive
CC(=O)Nc1cccc(NC(=O)CSc2ncc(-c3ccc(Cl)cc3)n2Cc2ccco2)c1	inactive
COc1ccccc1N1CCN(c2ncc(C(=O)N3CCN(c4cccc(Cl)c4)CC3)c3ccccc23)CC1	inactive
CCCc1nnc(NC(=O)c2nc(S(=O)(=O)Cc3ccc(C)cc3)ncc2Cl)s1	inactive
CC(=O)N1CCN(C(=O)CCc2cc(C(C)(C)C)c(O)c(C(C)(C)C)c2)CC1	inactive
CCOC(=O)C1(Cc2ccc(Cl)cc2)CCN(C(C)Cc2ccc(O)c(OC)c2)CC1 (configuration not stated)	inactive
Nc1nonc1C(=O)NCCNCc1cc(Br)ccc1OCc1ccc(F)cc1	inactive
CCOC(=O)c1ccc(NC(=O)Cn2ncc(Cl)c(Cl)c2=O)cc1	inactive
O=C(c1nnsc1S(=O)c1ccc(Cl)cc1)N1CCOCC1 (configuration not stated)	inactive
CCCOc1ccccc1C1CC(=O)Nc2cc3c(cc21)OCO3 (configuration not stated)	inactive
Fc1ccc(-n2nnnc2-c2cnc(-c3cccs3)nc2C(F)(F)F)cc1	inactive
O=C1CSc2ccc(C(=O)Nc3cccc(S(=O)(=O)Nc4ccc(Br)cc4)c3)cc2N1	inactive
Cc1cc(N2CCCC2=O)cc(C)c1S(=O)(=O)NCCOc1ccc(C(C)(C)C)cc1	inactive
CCOC(=O)C1CCN(C(=O)c2ccc(OCC(=O)Nc3cccc(C(F)(F)F)c3)c(OC)c2)CC1	inactive
O=c1c2ccccc2nc2n1C(CSCc1ccc(Cl)cc1Cl)CS2 (configuration not stated)	inactive
COc1ccc(NS(=O)(=O)c2ccc(C(=O)N3CCCCCC3)cc2)cc1	inactive
COc1ccc(NC(=O)c2nc(S(=O)(=O)Cc3cccc(C)c3)ncc2Cl)c(OC)c1	inactive
COc1ccc2c(c1)c(CC(=O)Nc1cc(C)ccc1C)c(C)n2C(=O)c1ccc(Cl)cc1	inactive
CC(C)(C)NC(=O)CSc1nc2ccc(NC(=O)CSc3nnnn3Cc3ccccc3)cc2s1	inactive
COc1cc(CN2CCc3ccccc3C2)ccc1O	inactive
COc1cc2ncnc(N[C@H](C)c3ccccc3)c2cc1OC	inactive
COc1ccc(Nc2nc(N3CCCCC3)c3ccccc3n2)cc1	inactive
Cc1cc2c(cc(C(=O)N3CCC(C(=O)NC4CCCC4)CC3)n2Cc2c(F)cccc2Cl)o1	inactive
CN(C(=O)COc1ccccc1C(=O)NCCOc1ccccc1)c1ccccc1	inactive
CC(C)[C@H](NC(=O)OC(C)(C)C)c1nnc(S(=O)(=O)Cc2c(F)cccc2Cl)o1	inactive
